# Test results from article PMC11062922 (Nature Chemical Biology, 2023).
# Like-named read-outs stand apart in the source and are kept apart here.
# Key:
# ABL1 = test system: ABL1; parameters: species or system human, MV4-11 + K-562 + COLO205 + SK-N-BE2 + OVCAR-8; conditions: read-out: apparent Kd, compound concentrations: 100 nM and 1000 nM (sheet 'Samples'), n = 1
# ABL2 = test system: ABL2; parameters: species or system human, MV4-11 + K-562 + COLO205 + SK-N-BE2 + OVCAR-8; conditions: read-out: apparent Kd, compound concentrations: 100 nM and 1000 nM (sheet 'Samples'), n = 1
# BCR = test system: BCR; parameters: species or system human, MV4-11 + K-562 + COLO205 + SK-N-BE2 + OVCAR-8; conditions: read-out: apparent Kd, compound concentrations: 100 nM and 1000 nM (sheet 'Samples'), n = 1
# CLK1 = test system: CLK1; parameters: species or system human, MV4-11 + K-562 + COLO205 + SK-N-BE2 + OVCAR-8; conditions: read-out: apparent Kd, compound concentrations: 100 nM and 1000 nM (sheet 'Samples'), n = 1
# CLK4 = test system: CLK4; parameters: species or system human, MV4-11 + K-562 + COLO205 + SK-N-BE2 + OVCAR-8; conditions: read-out: apparent Kd, compound concentrations: 100 nM and 1000 nM (sheet 'Samples'), n = 1
# CSNK2A1;CSNK2A3 = test system: CSNK2A1;CSNK2A3; parameters: species or system human, MV4-11 + K-562 + COLO205 + SK-N-BE2 + OVCAR-8; conditions: read-out: apparent Kd, compound concentrations: 100 nM and 1000 nM (sheet 'Samples'), n = 1
# CSNK2A2 = test system: CSNK2A2; parameters: species or system human, MV4-11 + K-562 + COLO205 + SK-N-BE2 + OVCAR-8; conditions: read-out: apparent Kd, compound concentrations: 100 nM and 1000 nM (sheet 'Samples'), n = 1
# FYN = test system: FYN; parameters: species or system human, MV4-11 + K-562 + COLO205 + SK-N-BE2 + OVCAR-8; conditions: read-out: apparent Kd, compound concentrations: 100 nM and 1000 nM (sheet 'Samples'), n = 1
# GAK = test system: GAK; parameters: species or system human, MV4-11 + K-562 + COLO205 + SK-N-BE2 + OVCAR-8; conditions: read-out: apparent Kd, compound concentrations: 100 nM and 1000 nM (sheet 'Samples'), n = 1
# HCK = test system: HCK; parameters: species or system human, MV4-11 + K-562 + COLO205 + SK-N-BE2 + OVCAR-8; conditions: read-out: apparent Kd, compound concentrations: 100 nM and 1000 nM (sheet 'Samples'), n = 1
# LCK = test system: LCK; parameters: species or system human, MV4-11 + K-562 + COLO205 + SK-N-BE2 + OVCAR-8; conditions: read-out: apparent Kd, compound concentrations: 100 nM and 1000 nM (sheet 'Samples'), n = 1
# PTK6 = test system: PTK6; parameters: species or system human, MV4-11 + K-562 + COLO205 + SK-N-BE2 + OVCAR-8; conditions: read-out: apparent Kd, compound concentrations: 100 nM and 1000 nM (sheet 'Samples'), n = 1
# Q6ZSR9 = Q6ZSR9 (human, UniProt Q6ZSR9); parameters: species or system MV4-11 + K-562 + COLO205 + SK-N-BE2 + OVCAR-8; conditions: read-out: apparent Kd; compound concentrations: 100 nM and 1000 nM (sheet 'Samples'), CATDS: 1.4224903483056099E-2; n = 1
# RET = test system: RET; parameters: species or system human, MV4-11 + K-562 + COLO205 + SK-N-BE2 + OVCAR-8; conditions: read-out: apparent Kd, compound concentrations: 100 nM and 1000 nM (sheet 'Samples'), n = 1
# RIPK2 = test system: RIPK2; parameters: species or system human, MV4-11 + K-562 + COLO205 + SK-N-BE2 + OVCAR-8; conditions: read-out: apparent Kd, compound concentrations: 100 nM and 1000 nM (sheet 'Samples'), n = 1
# TNK1 = test system: TNK1; parameters: species or system human, MV4-11 + K-562 + COLO205 + SK-N-BE2 + OVCAR-8; conditions: read-out: apparent Kd; compound concentrations: 100 nM and 1000 nM (sheet 'Samples'), CATDS: 2.1497624040677302E-2; n = 1
# YES1 = test system: YES1; parameters: species or system human, MV4-11 + K-562 + COLO205 + SK-N-BE2 + OVCAR-8; conditions: read-out: apparent Kd, compound concentrations: 100 nM and 1000 nM (sheet 'Samples'), n = 1
# AAK1 = test system: AAK1; parameters: species or system human, MV4-11 + K-562 + COLO205 + SK-N-BE2 + OVCAR-8; conditions: read-out: apparent Kd; compound concentrations: 100 nM and 1000 nM (sheet 'Samples'), CATDS: 5.6248629663802403E-2; n = 1
# RIPK3 = test system: RIPK3; parameters: species or system human, MV4-11 + K-562 + COLO205 + SK-N-BE2 + OVCAR-8; conditions: read-out: apparent Kd; compound concentrations: 100 nM and 1000 nM (sheet 'Samples'), CATDS: 1.48381507951055E-2; n = 1
# Sequence of Q6ZSR9 (Q6ZSR9 whole entry, looked up): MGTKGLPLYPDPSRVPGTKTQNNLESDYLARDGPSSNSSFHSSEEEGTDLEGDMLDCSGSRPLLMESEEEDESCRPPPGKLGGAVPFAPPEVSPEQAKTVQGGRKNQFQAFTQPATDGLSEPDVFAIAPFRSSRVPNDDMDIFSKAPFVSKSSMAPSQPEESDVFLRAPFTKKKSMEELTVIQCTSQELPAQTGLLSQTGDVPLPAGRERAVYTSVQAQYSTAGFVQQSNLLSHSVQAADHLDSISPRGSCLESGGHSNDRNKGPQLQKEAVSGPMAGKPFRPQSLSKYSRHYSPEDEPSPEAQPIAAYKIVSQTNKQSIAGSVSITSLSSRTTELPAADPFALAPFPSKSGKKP
compound,measurement,setting,value
O=C1N=C(NCc2cccs2)SC1Cc1ccc2ncccc2c1 (stereo not shown) [RO4629078-000],potency estimated from few doses,ABL1; CATDS: 1.03104130889283E-2,621 nM
same,potency estimated from few doses,ABL2; CATDS: 1.75956171974825E-2,217 nM
same,potency estimated from few doses,BCR; CATDS: 1.49763815406264E-2,286 nM
same,potency estimated from few doses,CLK1; CATDS: 1.45453045118455E-2,302 nM
same,potency estimated from few doses,CLK4; CATDS: 1.03422471087564E-2,616 nM
same,potency estimated from few doses,CSNK2A1;CSNK2A3; CATDS: 1.1621769953454601E-2,472 nM
same,potency estimated from few doses,CSNK2A2; CATDS: 1.0295745768990301E-2,623 nM
same,potency estimated from few doses,FYN; CATDS: 9.7047847946103404E-3,723 nM
same,potency estimated from few doses,GAK; CATDS: 1.7863526328031998E-2,211 nM
same,potency estimated from few doses,HCK; CATDS: 1.13886455432966E-2,493 nM
same,potency estimated from few doses,LCK; CATDS: 1.24730570121841E-2,406 nM
same,potency estimated from few doses,PTK6; CATDS: 9.8307432544906398E-3,699 nM
same,potency estimated from few doses,Q6ZSR9,314 nM
same,potency estimated from few doses,RET; CATDS: 1.39088138771742E-2,328 nM
same,potency estimated from few doses,RIPK2; CATDS: 9.4422951571236906E-3,777 nM
same,potency estimated from few doses,TNK1,158 nM
same,potency estimated from few doses,YES1; CATDS: 1.15943383738287E-2,474 nM
O=C1N=C(NCCc2cccc(Cl)c2)S/C1=C\c1ccc2ncccc2c1 [RO4509201-000],potency estimated from few doses,AAK1,1640 nM
same,potency estimated from few doses,CLK1; CATDS: 0.11223755313714801,275 nM
same,potency estimated from few doses,CLK4; CATDS: 0.15614566648302999,153 nM
same,potency estimated from few doses,CSNK2A1;CSNK2A3; CATDS: 0.170383689424982,133 nM
same,potency estimated from few doses,CSNK2A2; CATDS: 0.201313292648233,103 nM
Cc1ccc(O)cc1Nc1ccnc2cc(-c3ccc(CN4CCCCC4)o3)ccc12 [GW557777X],potency estimated from few doses,ABL1; CATDS: 4.3692235612931E-2,8.34 nM
same,potency estimated from few doses,ABL2; CATDS: 6.7746368355333403E-2,2.92 nM
same,potency estimated from few doses,BCR; CATDS: 0.10189444124387,1.17 nM
same,potency estimated from few doses,FYN; CATDS: 2.5035707525361502E-2,44.5 nM
same,potency estimated from few doses,GAK; CATDS: 5.9852273314458602E-2,3.88 nM
same,potency estimated from few doses,HCK; CATDS: 2.2990890088698399E-2,60.9 nM
same,potency estimated from few doses,LCK; CATDS: 1.5741185519971699E-2,353 nM
same,potency estimated from few doses,PTK6; CATDS: 2.4564391165164502E-2,47.6 nM
same,potency estimated from few doses,RET; CATDS: 4.4477848245190701E-2,7.97 nM
same,potency estimated from few doses,RIPK2; CATDS: 5.5536056615070897E-2,4.62 nM
same,potency estimated from few doses,RIPK3,508 nM
same,potency estimated from few doses,YES1; CATDS: 2.43288733372133E-2,49.3 nM
